Test results from ChEMBL document CHEMBL3988442, “University of Dundee, Small-Polar-MMV Screening Library” (2021).
The whole screen tested about 48,000 compounds, of which about 13,000 (27%) showed an effect of 50% or more. The list shows a part of the results.

test system: Wolbachia pipientis; assay: Anti-Wolbachia Cell-Based Screen; assay type: functional; design: scale not given: in the data most compounds retested in dose-response had high values; conditions: 5 µM

| Structure (SMILES) | Percent Effect |
| --- | --- |
| Cn1ccnc1CN1CCCN(C(=O)c2cccc(CC#N)c2)CC1 | 107.2% |
| Cc1ccc(Oc2ncccc2CNC2Cc3ccccc3C2)cn1 | 12.49% |
| Cc1cccc(N2CC[C@H]3CO[C@H](CN(C)Cc4ccco4)[C@H]3C2)n1 | 108.5% |
| CCN(C(c1cccnc1)c1cc(C)cc(C)c1)S(C)(=O)=O (stereo not given) | 1.72% |
| CC(c1nc(C2CC2)no1)N1CCN(CC(=O)N2CCOCC2)CC1 (stereo not given) | 99.5% |
| Cc1csc2c(N3CCC(NCCCc4ccncc4)CC3)ncnc12 | -7.721% |
| Cc1c(Cl)c(C(=O)N2CC[C@H](N3CCOCC3)[C@H](CCCO)C2)nn1C | -7.195% |
| CCOCCC(=O)Nc1cc(C(N)=O)ccc1N1CCCC(C)C1 (stereo not given) | -3.919% |
| CC(C)COC(C)C(=O)N1CCCCCC1 (stereo not given) | -3.624% |
| COCCCn1ccc(NC(=O)NCCCNc2ccccc2)n1 | -2.159% |
| NS(=O)(=O)c1ccc(CNC(=O)c2ccc(Cl)cc2F)cc1 | -5.173% |
| N#Cc1ccc(OC2CCN(C(=O)Cc3cccs3)CC2)nc1 | 12.26% |
| COCC(=O)N1CCCn2c(CN3CCOCC3)nnc2C1.O=C(O)C(F)(F)F | 114.9% |
| CN1CCc2nc(C3CCCN(C(=O)CC(C)(C)C)C3)ncc2C1 (stereo not given) | 119.8% |
| Cc1nccn1CC1CCCN(C(=O)Cc2ccsc2)C1 (stereo not given) | 91.27% |
| Cn1cc(-c2ccnc(NCC3CC3)n2)cn1 | -5.433% |
| COCCNC(=O)c1cc(OC)ccc1Br | 8.343% |
| CS(=O)(=O)N1CCOCC2(CN(Cc3nccs3)CCO2)C1.O=C(O)C(F)(F)F (stereo not given) | 6.136% |
| CCc1c(C(=O)N2CCOC(C)(C)C2)cnn1-c1ccccn1 | 19.62% |
| CCN(Cc1cccc2c1OCO2)C(=O)Nc1ccccn1 | 122.5% |
| Cc1ccccc1CN1CCNC(=O)C1CC(=O)NCC1CCCCC1 (stereo not given) | 13.06% |
| Cc1nc(C)n(CC2CCCN2CCOc2ccc(C#N)cc2)n1 (stereo not given) | -3.46% |

| Structure (SMILES) | Percent Effect |
| --- | --- |
| CN(C)C(=O)C1CN(Cc2ccccn2)CCN(S(C)(=O)=O)C1 (stereo not given) | 88.48% |
| CCN(CC(=O)NC(C)C)S(=O)(=O)N1CCC(C)C1 (stereo not given) | 1.094% |
| COc1cc(C#N)ccc1OCC(=O)N(C1CC1)C(C)c1ccco1 (stereo not given) | -6.369% |
| COc1ccc(CNC(=O)N2CCOCC2C2CC2)cc1C (stereo not given) | 12.32% |
| CC(C)c1cc(NC(=O)c2ccc(NC3CC3)nc2)[nH]n1 | -1.016% |
| CNC(=O)C(CC(C)C)NC(=O)c1cccc(-c2nc(C)cs2)c1 (stereo not given) | 8.267% |
| CC(C)c1noc(CN(C)C(=O)c2ncn[nH]2)n1 | 4.654% |
| Cc1ccsc1C(Cn1ccnc1-c1ccccc1C(=O)O)N(C)C (stereo not given) | -13.02% |
| Cc1cnn(C2CN(CC(=O)NCC3(c4ccccc4)CC3)C2)c1 | -47.8% |
| CCCS(=O)(=O)N1C[C@@H]2CN(Cc3cccs3)CCO[C@@H]2C1.O=C(O)C(F)(F)F | 8.558% |
| CCc1nnc(CN2CCCCC2Cn2nc(C)nc2C)o1 (stereo not given) | 93.98% |
| CCCS(=O)(=O)CC(=O)N1CCCC1c1noc(C2CC2)n1 (stereo not given) | -6.337% |
| COC1CCCN(c2nc(C)nc3c2CCN(Cc2ccco2)CC3)C1 (stereo not given) | -0.6049% |
| CSc1ncc(C(=O)N2CCN(c3ccccc3C)CC2C)cn1 (stereo not given) | -7.257% |
| CCC(CC)CN1CCC2(CCC(=O)N2OCc2ccccc2F)CC1 | 5.285% |
| CC(=O)N1CCN(C(=O)CNc2c(C)cccc2OC(F)F)CC1 | -9.064% |
| O=C(O)C(F)(F)F.O=C(O)C(F)(F)F.c1ccc(CN2CCc3ncnc(-c4cccnc4)c3CC2)nc1 | 17.47% |
| COC(=O)C(O)C1CCN(CCc2ccccn2)CC1 (stereo not given) | -11.11% |
| CN(CCCc1cnn(C)c1)C(=O)C1CCN(C(=O)C2CCC2)CC1 | 14.43% |
| CCn1nc(C(C)C)cc1C(=O)N1CCOc2ccc(OC)cc21 | 10.42% |
| O=C(O)C(F)(F)F.O=C1CC[C@H]2[C@H](CCN2C(=O)C2CCOCC2)N1Cc1ccncc1 | 25.13% |
| COc1cccc(C(C)N2CCN(S(=O)(=O)CCCF)CC2)c1 (stereo not given) | 11.55% |

| Structure (SMILES) | Percent Effect |
| --- | --- |
| O=C(Nc1ccc(-c2csnn2)cc1)N1CCCC1 | -14.17% |
| O=C(O)C(F)(F)F.O=C([C@H]1CCCO1)N1CC[C@H](O)[C@@H]1Cc1ccncc1 | -12.15% |
| CCCn1ccnc1CNC(=O)C1COc2cc(OC)ccc2C1 (stereo not given) | -6.706% |
| CCCN(CC(=O)OC)S(=O)(=O)c1cnc2c(c1)c(C)nn2C | 9.963% |
| CNC(=O)COc1cccc(CNC(=O)c2c(C)noc2C)c1 | 3.18% |
| Cc1csc(CN2CCC3(CC2)COC(COc2ccccn2)C3)n1 (stereo not given) | 106.5% |
| Cc1ccc(NC(=O)N2CCOC(C)C2)cc1Cl (stereo not given) | 8.105% |
| c1csc(-c2cc(CN3CCN(c4nccs4)CC3)no2)c1 | 7.977% |
| Cc1ccc(S(N)(=O)=O)cc1C(=O)NC1CCCN(C)C1 (stereo not given) | 108% |
| Cc1cc(NCCS(C)(=O)=O)n2nc(C)cc2n1 | -11.18% |
| CC(NC(=O)c1ccc(=O)n(C)c1)c1ccc(OCC2CC2)c(F)c1 (stereo not given) | 7.042% |
| O=C(CNC1CCc2ncnn2C1)N(C1=CCCCC1)C1CC1 (stereo not given) | -15.4% |
| CC(C)OCCC(=O)N(C)CCCc1cc(-c2ccccc2)no1 | 2.535% |
| N#Cc1ccccc1CN1CCC(c2nccn2CC(N)=O)CC1 | -2.764% |
| CCCc1n[nH]c(C2CN(C(=O)c3ccc4c(c3)COC4)CCO2)n1 (stereo not given) | 124.9% |
| COCCC(=O)N1CCN(CC2CC2)c2nc(C)ccc2C1.O=C(O)C(F)(F)F | -15.14% |
| CN1Cc2ccccc2CC1C(=O)N1CCN(CCS(C)(=O)=O)CC1 (stereo not given) | 0.38% |
| O=C(COc1ccc(Br)cc1F)Nc1cn[nH]c1 | -2.369% |
| O=C(c1cscn1)N1C[C@H]2CCC[C@@]2(COCc2ccccn2)C1 | 128% |
| CCOCC1CN(S(C)(=O)=O)Cc2cnn(C)c21 (stereo not given) | -13.89% |
| N#CCCN(c1ccc(F)cc1)S(=O)(=O)CC1CCCCO1 (stereo not given) | -8.338% |
